Source: PubChem BioAssay (NCI)
The panel holds about 83,000 compounds, 20% with a hit somewhere; the sample as a whole holds those more often.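 The test compound was applied at a single concentration to cells in 96-well plates for 48 hours, and percent growth was recorded.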 Values without a mark were called inactive. Activity calls are given as the source filed them. How the source made its calls: active means growth percent below 10; inactive means the rest.

test system: HL-60(TB) leukemia; experiment: NCI-60 one-dose screen, 48 h (100 = growth as untreated, 0 = no growth, -100 = all killed); settings: 10 µM unless noted

How did the growth turn out when Cc1ccc(NC2=C(Cl)C(=O)c3nc(C)ccc3C2=O)c(C)c1 was run?
The growth was -14.8% (active).

With O=C(CSc1ccc(-c2nc3ccccc3[nH]2)cn1)N1CCN(c2ccccc2F)CC1 as the compound, how does the growth read?
The growth was 64.6%.

Which growth does the source give for C=C1C(=O)O[C@@H]2/C=C(/C)C3=CC(=O)[C@@](C)(C[C@H](OC(=O)/C(C)=C\C)[C@@H]12)O3 here?
The growth was -11.9% (active).

With C#Cc1nc(C(C)=O)cs1 as the compound, how does the growth read?
The growth was 100%.

How did the growth turn out when Cn1cc(-c2nnc(N)nc2-c2cn(C)c3ccc(F)cc23)c2cc(F)ccc21 was run?
The growth was 79.3%.

How did the growth turn out when CCN(CC)CCn1c2ccc(O)cc2c2sc3cc(OC)ccc3c(=O)c21 was run?
Its growth is 16.5%.

Which growth does the source give for CC(=O)N1N=C(c2cc3ccccc3oc2=O)CC1c1cn(-c2ccccc2)nc1-c1ccc(C)cc1 (stereo not given) here?
The growth was 107%.

N#Cc1c(-c2ccc(Br)cc2)cc(-c2c[nH]c3ccccc23)nc1N was tested. Which growth did it give?
Its growth is 28.8%.

How did the growth turn out when COc1cc2cc(Oc3ccc(NC(=O)Nc4ccc(F)c(C(F)(F)F)c4)cc3)c(C)nc2cc1OCCN(C)C was run?
Its growth is 94.3%.

N#Cc1ccc(/C=N/NC(=O)c2[nH]c3ccc(Br)cc3c2-c2ccccc2)s1 was tested. Which growth did it give?
The growth was -40% (active).

For c1cc(-c2nc3ccc4[nH]ncc4c3c3c2CCCC3)[nH]n1, which growth is on record?
Its growth is 80.8%.

With Cc1ccc(C)c(NC2=C(Cl)C(=O)c3nc(C)ccc3C2=O)c1 as the compound, how does the growth read?
The growth was -25.8% (active).

How did the growth turn out when NS(=O)(=O)c1ccc(Nc2nc(N/N=C/c3ccc(Cl)cc3)nc(Nc3ccccc3)n2)cc1 was run?
The growth was 72.5%.

How did the growth turn out when COC[C@]12CCC(C)(C)C[C@H]1C1=CC[C@@H]3[C@@]4(C)CCCNC(C)(C)[C@@H]4CC[C@@]3(C)[C@]1(C)CC2 was run?
Its growth is -65.3% (active).

How did the growth turn out when CS(=O)(=O)Nc1cc(-c2ccc3ncc(C#N)c(NCc4ccccc4F)c3c2)cnc1Cl was run?
Its growth is 5.25% (active).

With COc1ccccc1-n1cc(C#N)c(N)c1C(=O)c1ccc(C)cc1 as the compound, how does the growth read?
Its growth is 56.7%.

Which growth does the source give for Nc1ncc(-c2ccc3ncnc(Nc4cccc(Cl)c4F)c3c2)cn1 here?
The growth was 90.5%.

COc1ccc2[nH]cc(-c3nn4cc(-c5ccncc5)nc4s3)c2c1 was tested. Which growth did it give?
The growth was 54.9%.

How did the growth turn out when C#Cc1nc(C(=O)NCCC(=O)Nc2ccc(NC(=O)c3ccc(/C=C/C(=O)c4nccn4C)cc3)cc2)cs1 was run?
The growth was 12.2%.

How did the growth turn out when Cc1ccc2c(c1)C13C(=C2Br)CCCN1C(=O)c1ccccc13 (stereo not given) was run?
Its growth is 68.2%.

With C=CCSc1ccc2c(c1)C(N1CCNCC1)=Nc1ccccc1O2 as the compound, how does the growth read?
The growth was 25.6% [8.25 µM].

For COc1ccccc1/C=C1\Oc2ccc(O)c(O)c2C1=O, which growth is on record?
The growth was 76.1%.

With CCCCCc1ccc(S(=O)(=O)Nc2cc(-c3csc(N)n3)ccc2OC)cc1 as the compound, how does the growth read?
Its growth is 60.8%.

With CC(C)(C)Nc1nc2c(OCCc3ccccc3)cccn2c1-c1cccc(Oc2ccccc2)c1 as the compound, how does the growth read?
The growth was 0.841% (active).

Which growth does the source give for O=C(Nc1nc2ccc(O)cc2s1)c1cccc(C(F)(F)F)c1 here?
Its growth is 18.3%.

How did the growth turn out when O=S(=O)(NCCCNc1nccc(-c2[nH]c(-c3ccccc3)nc2-c2ccc(F)c(O)c2)n1)c1cccc2ccccc12 was run?
Its growth is 59.4%.

With CCN1C/C(=N\S(=O)(=O)c2ccccc2)N(CC)C1=S as the compound, how does the growth read?
Its growth is 100%.

Which growth does the source give for N#Cc1c(-c2ccc(Cl)cc2)nc(SCc2ccc(F)cc2)nc1N1CCNCC1 here?
Its growth is -34.8% (active).

For CN1CCN(Cc2ccc(NC(=O)c3cncc(C#Cc4cnc5ccc(N6CCOCC6)nn45)c3)cc2C(F)(F)F)CC1, which growth is on record?
The growth was -40.8% (active).

Which growth does the source give for O=C(CCCCCCNC(=O)C(O)(O)C(F)(F)F)Nc1nc2ccccc2s1 here?
Its growth is 11.3%.

COc1cccc(OC)c1-c1nnn(C)c1C(=S)N1CCN(c2ccc([N+](=O)[O-])cc2Cl)CC1 was tested. Which growth did it give?
The growth was 44.3%.

For ClC(Cl)c1nc(-c2cccs2)n2nc(-c3ccccc3)cc2n1, which growth is on record?
Its growth is 0.604% (active).

How did the growth turn out when COc1cc2oc(-c3cccc(NC(=O)c4cc(NC(=O)[C@H](C)NC(=O)OC(C)(C)C)ccc4C)c3)cc(=O)c2c(OC)c1OC was run?
Its growth is 62.6%.

How did the growth turn out when CC(C)(O)c1cncc(-c2ccc3ncc(C#N)c(N4CCc5cc(F)c(Cl)cc54)c3c2)c1 was run?
Its growth is 11.5%.

For O=C1Nc2cc(Cl)ccc2/C1=C\c1ccc(OCc2ccc([N+](=O)[O-])cc2)cc1, which growth is on record?
The growth was 96.9%.

Which growth does the source give for Clc1ccc(-c2nc3ccc(/C(=N\N=C\c4ccccc4)c4ccccc4)cc3[nH]2)cc1 here?
The growth was 73.3%.

With COc1ccc(-c2cc(-c3cccc4ccccc34)n3c(n2)nc2ccccc23)cc1OC as the compound, how does the growth read?
The growth was -7.71% (active).

How did the growth turn out when O=C(N/N=C/c1ccc([N+](=O)[O-])s1)c1[nH]c2ccc(Br)cc2c1-c1ccccc1 was run?
Its growth is -28.9% (active).

How did the growth turn out when Cc1nn(-c2ccccc2)c2ncnc(N/N=C/c3cccc(O)c3)c12 was run?
The growth was 35.3%.

For Cc1ccc(C(=O)NN2C(=O)/C(=C/C=C/c3ccco3)SC2=S)cc1, which growth is on record?
The growth was 30.4%.
